Key:
Assay in all cases: PBM binding z-score (relative to random genomic background probes); higher = stronger binding; sequences stand for … in GC…GCGATTGACAGCGTAGAATGAAGG
[1] = tested on: FXR:RXRa (NR concentration 270 nM, RXRa partner concentration 90 nM)
How it was run: (§1)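 Custom Agilent 4×180K protein-binding microarrays carried double-stranded probes. Their 34-nt variable regions held direct-repeat seeds, single-nucleotide variants, half-site ablations and random human genomic background sequences. Arrays were incubated 1 h with ligand-free nuclear receptor dimers in PBS pH 7.4, 2% milk, 0.02% Triton X-100, 1 mM DTT, 0.2 mg/mL BSA and 0.4 mg/ml salmon testes DNA. Antibodies against each partner (one per run) detected binding, and scanned fluorescence was regression-normalized. Binding z-scores use random background probes as reference.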

[2] = tested on: LXRa:RXRa (NR concentration 270 nM, RXRa partner concentration 90 nM)
How it was run: as §1

[3] = tested on: LXRa homodimer (NR concentration 270 nM)
How it was run: as §1

[4] = tested on: LXRb:RXRa (NR concentration 270 nM, RXRa partner concentration 90 nM)
How it was run: as §1

[5] = tested on: LXRb homodimer (NR concentration 270 nM)
How it was run: as §1

[6] = tested on: PPARa:RXRa (NR concentration 270 nM, RXRa partner concentration 90 nM)
How it was run: as §1

[7] = tested on: PPARg:RXRa (NR concentration 180 nM, RXRa partner concentration 90 nM)
How it was run: as §1

[8] = tested on: PPARg:RXRa 270nM:90nM, anti-RXR (NR concentration 270 nM, RXRa partner concentration 90 nM)
How it was run: as §1

[9] = tested on: PPARg:RXRa 30nM:10nM, anti-RXR (NR concentration 30 nM, RXRa partner concentration 10 nM)
How it was run: as §1

[10] = tested on: PPARg:RXRa 90nM:30nM, anti-RXR (NR concentration 90 nM, RXRa partner concentration 30 nM)
How it was run: as §1

[11] = tested on: PPARg:RXRa DBDmut IVT, anti-RXR (DBD mutation: RXRa K156A/R161A, NR concentration 270 nM, RXRa partner concentration 90 nM)
How it was run: as §1

[12] = tested on: PPARg:RXRa IVT, anti-PPARg (NR concentration 270 nM, RXRa partner concentration 90 nM)
How it was run: as §1

[13] = tested on: PPARg DBDmut:RXRa IVT, anti-PPARg (DBD mutation: PPARg1 K132A/R137A, NR concentration 270 nM, RXRa partner concentration 90 nM)
How it was run: as §1

[14] = tested on: PPARg DBDmut IVT, anti-PPARg (DBD mutation: PPARg1 K132A/R137A, NR concentration 270 nM)
How it was run: as §1

[15] = tested on: PPARg homodimer (NR concentration 180 nM)
How it was run: as §1

[16] = tested on: PXR:RXRa (NR concentration 270 nM, RXRa partner concentration 90 nM)
How it was run: as §1

[17] = tested on: PXR homodimer (NR concentration 270 nM)
How it was run: as §1

[18] = tested on: RARa:RXR (NR concentration 270 nM, RXRa partner concentration 90 nM)
How it was run: as §1

[19] = tested on: RARa homodimer (NR concentration 270 nM)
How it was run: as §1

[20] = tested on: RARb:RXRa (NR concentration 270 nM, RXRa partner concentration 90 nM)
How it was run: as §1

| Sequence | PBM binding z-score [1] | PBM binding z-score [2] | PBM binding z-score [3] | PBM binding z-score [4] | PBM binding z-score [5] | PBM binding z-score [6] | PBM binding z-score [7] | PBM binding z-score [8] | PBM binding z-score [9] | PBM binding z-score [10] | PBM binding z-score [11] | PBM binding z-score [12] | PBM binding z-score [13] | PBM binding z-score [14] | PBM binding z-score [15] | PBM binding z-score [16] | PBM binding z-score [17] | PBM binding z-score [18] | PBM binding z-score [19] | PBM binding z-score [20] |
| --- | --- | --- | --- | --- | --- | --- | --- | --- | --- | --- | --- | --- | --- | --- | --- | --- | --- | --- | --- | --- |
| TAGCCTAGGTCATTGGGCCATTATAGTACGCATC | 4.57 | 3.93 | 1.08 | 2.84 | 0.197 | 4.22 | 4.13 | 3.99 | 1.45 | 3.32 | 3.37 | 4.19 | 0.472 | 0.314 | 2.65 | 1.86 | -0.263 | 2.7 | -0.217 | 3.56 |
| TCATATAGGTAAATGTGAAAGTCGAACGATATGA | 0.203 | 0.245 | -0.116 | 0.343 | -0.015 | 0.983 | 1.44 | 2.01 | 3.79 | 2.88 | 3.33 | 2.26 | 1.69 | 1.36 | 0.31 | 0.168 | -0.0723 | 0.602 | 0.286 | 0.153 |
| CCTAGTTGGTCAGGAGGTTACACACCGGATATGA | 0.491 | 0.633 | 0.538 | 1.02 | 0.258 | 1.5 | 1.14 | 1.4 | 0.448 | 1.07 | 0.814 | 1.65 | 0.504 | 0.527 | 1.84 | 0.862 | 0.653 | 1.38 | 0.725 | 1.47 |
| GGAACGAGGACAAGTTGATAGCAGAGTTTGATGG | 0.526 | -0.33 | -0.0892 | -0.534 | -0.685 | 0.0298 | 0.641 | -0.0478 | -0.0459 | -0.0367 | 0.934 | 0.446 | -0.104 | -0.565 | -0.282 | 0.0933 | 0.0308 | 0.108 | -0.522 | 1.32 |
| ACAGACAGGTGATCAAGGTAACTCAGGCTATCAT | 0.0446 | -0.068 | -0.091 | -0.153 | -0.411 | -0.038 | 0.479 | -0.0434 | -0.141 | -0.12 | 0.0346 | 0.406 | -0.281 | 0.238 | 0.161 | -0.179 | 0.0426 | 0.35 | 0.298 | 0.165 |
| ATCGAAAGGTCGAACGTGAGTATACCCACCCGAA | 4.36 | 3.99 | 0.856 | 3.32 | 1.01 | 4.39 | 2.81 | 2.76 | 1.14 | 2.12 | 0.292 | 1.49 | 1.19 | 0.459 | 1.65 | 2.61 | 0.229 | 2.83 | 0.171 | 3.75 |
| AGAACGAGGGCACGCTGAGCTGATAGCAGAGTAG | 0.647 | 0.277 | -0.751 | -0.0518 | -0.909 | 1.98 | 1.91 | 1.81 | 0.448 | 0.908 | 4.56 | 3.89 | 0.483 | -0.228 | 0.179 | -0.0742 | -0.541 | 0.485 | -0.937 | 2.39 |

Reference: the supplement of paper PMC6555819
